Assay in all cases: NCI-60 one-dose screen, 48 h (100 = growth as untreated, 0 = no growth, -100 = all killed)
Common to all, as to conditions: 10 µM unless noted

In assay [1] the test system is HCT-15 colon.
For assay [2], the system named is HT29 colon.
The subject of assay [3] is SNB-75 CNS.
Assay [4] has as its system SNB-19 CNS.
Assay [5] relates to U251 CNS.
Assay [6] relates to PC-3 prostate.
Assay [7] has as its system SK-MEL-5 melanoma.
The test system of assay [8] is UACC-62 melanoma.
Assay [9] deals with LOX IMVI melanoma.
Assay [10] concerns SK-MEL-28 melanoma.
The test system of assay [11] is SK-MEL-2 melanoma.
For assay [12], the system named is EKVX NSCLC.
In assay [13] the test system is SN12C renal.
Assay [14] relates to UO-31 renal.
In assay [15] the test system is TK-10 renal.
In assay [16] the test system is ACHN renal.
Assay [17] deals with CAKI-1 renal.
Assay [18] relates to A498 renal.
Assay [19] concerns CCRF-CEM leukemia.
The test system of assay [20] is MOLT-4 leukemia.

SMILES strings stand for the structures. The panel holds about 83,000 compounds, 20% with a hit somewhere; the sample as a whole holds those more often.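 96-well plates, one dose, 48 hours. Percent growth reported; active if below 10.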 Unmarked numbers belong to inactive results. Active and inactive are the calls of the source.

Consider `Cc1noc(C)c1C(=O)OCc1coc2ccccc2c1=O`, for which the growth is 52.5% in [1]; 66% in assay [2]; 81.6% in assay [3]; 82.7% in [4]; 72.8% in [5]; 70.1% in assay [6]. Also, the growth in assay [7] is 80%; in [8], 54.7%; in assay [9] it was 70.8%; in [10] it was 86.8%; in assay [11] it was 81.4%; in assay [12] it was 86.9%. The growth in [13] is 65.4%; in assay [14] it was 48.7%; in [15] it was 71.4%; in [16], 78.3%; in assay [17], 45.3%; in [18] it was 104%. For the same molecule, the results for the growth in [19] and in assay [20] were 24.2% and 62.8%, respectively.

Take `CC(C)(C)c1cc(-c2nc3ccc(N4CCN(S(C)(=O)=O)CC4)cc3[nH]2)cc(C(C)(C)C)c1O`: the growth in [1] is 69.2%; in assay [2], 81%; in assay [3], 73.8%; in [4] it was 104%; in [5], 90.2%; in assay [6] it was 91.7%. Moreover, the growth was 95.7% in assay [7]; 94.5% in assay [8]; 91.8% in assay [9]; 94.3% in assay [10]; 94% in assay [11]; 101% in assay [12]. The growth is 97.7% in assay [13]; 97% in assay [14]; 90.4% in assay [15]; 72.4% in assay [16]; 75.5% in assay [17]; 99.4% in assay [18]. The results for the growth in assay [19] and in assay [20] were 84.5% and 64.6%, respectively.

Regarding `N#CC1=C(N)Oc2c(sc3c(Br)cccc23)C1c1ccc(F)cc1` (stereo not given), the growth was 10.3% in assay [1]; 1.78% (active) in assay [2]; 34.3% in assay [3]; 47.8% in assay [4]; 21.4% in assay [5]; 23.6% in assay [6]. Also, the growth in assay [7] was 23.6%; in assay [8] it was 26.4%; in assay [9], 27.4%; in assay [10], 57.6%; in [11] it was 37%; in assay [12], 45.6%. The growth in [13] was 27.4%; in assay [14] it was 34.4%; in [15], 43.1%; in assay [16], 30.7%; in assay [17] it was 46.6%; in assay [18], 17.8%. Further, the growth is 18.4% in assay [19] and 5.38% (active) in assay [20].

On to `C=C(C)[C@@H]1CC[C@]2(C(=O)N3CCN(C)CC3)CC[C@]3(C)[C@H](CC[C@@H]4[C@@]5(C)CC(=C/c6ccncc6)/C(=N/O)C(C)(C)[C@@H]5CC[C@]43C)[C@@H]12`, for which the growth in assay [1] is 65.5%; in assay [2], 41.1%; in assay [3] it was 66.1%; in [4], 79.7%; in assay [5], 70.2%; in [6] it was 44.8%. The growth in assay [7] is 59.9%; in assay [8] it was 78.5%; in assay [9], 86%; in assay [10], 96.4%; in assay [11], 83.8%; in assay [12], 84.6%. The growth in assay [13] was 74.7%; in assay [14], 45.5%; in assay [15], 85.2%; in [16], 75.9%; in assay [17] it was 63.8%; in [18] it was 96.8%. Besides, the growth in [19] was 57.9%; in [20] it was 33.9%.

Take `COc1ccc(C/C(C)=C(/c2ccc(OCCN3CCCCC3)cc2)c2ccc(OC(=O)NCc3ccccc3)cc2)cc1`: the growth was -85.4% (active) in assay [1]; -87.8% (active) in assay [2]; -88.9% (active) in [3]; -90.6% (active) in assay [4]; -97.5% (active) in [5]; -95.9% (active) in assay [6]. Also, the growth is -100% (active) in [7]; -92.9% (active) in assay [8]; -93% (active) in assay [9]; -85.8% (active) in assay [10]; -86.2% (active) in assay [11]; -78.4% (active) in assay [12]. Besides, the growth in assay [13] was -88% (active); in assay [14] it was -92.2% (active); in [15], -90.7% (active); in [16], -100% (active); in assay [17], -95% (active); in assay [18], -97.1% (active). Besides, the growth in [19] is -44.1% (active); in assay [20] it was -53.2% (active).

For `COC(=O)CCC(=O)C(=O)OC`, the growth in assay [1] is 16.6% [10 mM]; in [2] it was -9.41% [10 mM] (active); in assay [3], 19% [10 mM]; in [4], 12.6% [10 mM]; in [5], 3.32% [10 mM] (active); in assay [6], -5.82% [10 mM] (active). Besides, the growth in [7] is 64% [10 mM]; in assay [8], -52.8% [10 mM] (active); in assay [9] it was -19.9% [10 mM] (active); in assay [10] it was -1.85% [10 mM] (active); in assay [11] it was -34.9% [10 mM] (active); in [12] it was 23.7% [10 mM]. For the same molecule, the growth in assay [13] was 0.923% [10 mM] (active); in [14], -9.29% [10 mM] (active); in [15], -8.5% [10 mM] (active); in assay [16] it was 6.94% [10 mM] (active); in assay [17], 10.2% [10 mM]; in assay [18], -72.8% [10 mM] (active). The growth was -7.36% [10 mM] (active) in [19] and -11.4% [10 mM] (active) in assay [20].

Regarding `CN1CCN(c2ccc(C(=O)Nc3cccc(C#Cc4cccc5[nH]nc(N)c45)c3)cc2C(F)(F)F)CC1`, the growth in assay [1] is -53.9% (active); in assay [2], -35.9% (active); in assay [3], -38.2% (active); in [4] it was -78.4% (active); in [5] it was -69.1% (active); in [6], -75.4% (active). Moreover, the growth is -27.8% (active) in assay [7]; -79.2% (active) in [8]; -93.8% (active) in assay [9]; -66.4% (active) in [10]; 27.7% in [11]; 17.1% in [12]. In addition, the growth is 3.37% (active) in [13]; -62% (active) in assay [14]; -30.2% (active) in assay [15]; -46.2% (active) in assay [16]; -96.2% (active) in [17]; 5.93% (active) in assay [18]. Further, the figures for the growth in [19] and in assay [20] were -25.3% (active) and -56.3% (active), respectively.

`COc1ccc2c(O)c(/C=C3\N=Nc4ccccc43)oc2c1C[C@@H]1CCNC[C@H]1F`: the growth in assay [1] was 6.86% (active); in assay [2], 12.3%; in [3], 51.1%; in assay [4], 84.1%; in assay [5], 10.1%; in assay [6] it was 68.3%. The growth was 63.9% in assay [7]; 76% in assay [8]; -82.7% (active) in [9]; -70.2% (active) in assay [10]; 96.9% in assay [11]; 64.5% in assay [12]. Besides, the growth in assay [13] is 67.7%; in assay [14] it was 50.5%; in [15], 84.2%; in assay [16], 61.3%; in assay [17] it was 64.8%; in assay [18], 57.9%. Further, the growth is -16.3% (active) in assay [19] and 68% in assay [20].

These data come from PubChem BioAssay (NCI).
